Our source for the Potency values is PubChem BioAssay (NCATS).

Records with an inconclusive call do not appear. Where a call stands in place of a potency, no number is given. Active and inactive are the calls of the source. Calls follow the shape of the dose curve; as a rule, active = well fitted inhibition curve with a large enough effect; inconclusive = small, poorly fitted or top-dose-only effect; inactive = flat fitted curve, though single readings scatter.
Also: nearly all actives have a fitted effect of over 65% in size.

Chain of Glutathione peroxidase 1 (Homo sapiens) (P07203 whole entry, looked up): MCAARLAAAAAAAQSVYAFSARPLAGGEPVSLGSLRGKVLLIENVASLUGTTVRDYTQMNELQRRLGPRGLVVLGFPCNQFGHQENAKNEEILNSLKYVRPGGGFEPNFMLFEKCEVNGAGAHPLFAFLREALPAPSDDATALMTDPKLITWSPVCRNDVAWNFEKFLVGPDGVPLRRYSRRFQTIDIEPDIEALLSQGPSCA
Chain of Phospholipid hydroperoxide glutathione peroxidase GPX4 (Homo sapiens) (P36969 whole entry, looked up): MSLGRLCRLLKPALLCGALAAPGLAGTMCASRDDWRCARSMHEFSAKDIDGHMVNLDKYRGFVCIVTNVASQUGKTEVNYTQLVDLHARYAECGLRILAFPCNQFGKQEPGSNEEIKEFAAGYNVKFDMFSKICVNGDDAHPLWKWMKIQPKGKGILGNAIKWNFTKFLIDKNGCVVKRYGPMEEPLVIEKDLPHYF

One assay addresses Glutathione peroxidase 1 (Homo sapiens) (UniProt P07203). Put plainly: Primary qHTS Assay for Inhibitors of Recombinant Selenoprotein Glutathione Peroxidase 1 (GPX1) (AID 1845191). As to conditions: recombinant GPX1, GR-coupled NADPH fluorescence, 15 min; series mostly up to 48.8 µM. In outline:
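NADPH consumption tracked by fluorescence at 340/450 nm between t=0 and t=15 min, room temperature. Final mix: 10 nM GPX1, 100 nM glutathione reductase, 1 mM GSH, 0.5 mM NADPH, 0.5 mM cumene hydroperoxide, 0.01% BSA; 30 min compound–enzyme preincubation.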
Background: In qHTS, concentration-response curves come from the screen itself.
`CC(Oc1c(Cl)cccc1Cl)C1=NCCN1` (centres undefined): the Potency entry is “inactive”.
Take `Cc1ccc(/C=N/n2c(-c3ccccc3)csc2=S)cc1`: the Potency entry is “inactive”.
In the case of `CCOc1c(N2CCOCC2)cnn(C)c1=O`, the Potency entry is “inactive”.
On the same count and under the same terms, in the case of `CCN1CCN(C(=O)N[C@@H](C(=O)N[C@@H]2C(=O)N3[C@@H]2SC(C)(C)[C@H]3C(=O)O)c2ccccc2)C(=O)C1=O` it was “inactive”; in that of `O=C(O)CCC(=O)OC[C@@H](NC(=O)C(Cl)Cl)[C@H](O)c1ccc([N+](=O)[O-])cc1`, “inactive”.
In the case of `CCOC(=O)NNc1ccc(N(CC)CC(C)O)nn1` (centres undefined), the Potency result was “inactive”.
Turning to `CCN(CC)CC(=O)OCC(=O)[C@@]1(O)CC[C@H]2[C@@H]3CCC4=CC(=O)CC[C@]4(C)[C@H]3[C@@H](O)C[C@@]21C`, the Potency entry is “inactive”.
For the compound `CCCCCCOC(=O)NC(=N)c1ccc(NCc2nc3cc(C(=O)N(CCC(=O)OCC)c4ccccn4)ccc3n2C)cc1`, the Potency result was “inactive”.
As to `CCN(CC)C(=O)C1CN2CCc3cc(OC)c(OC)cc3C2CC1OC(C)=O` (centres undefined), the Potency result is “inactive”.
For the compound `CCCCC(O)/C=C(C)/C=C/C=C/C(=O)N1CCCC1=O` (centres undefined), the Potency entry is “inactive”.
Regarding `CCCCC(=O)OCC(=O)[C@H]1[C@H](C)C[C@H]2[C@@H]3C[C@H](F)C4=CC(=O)C=C[C@]4(C)[C@@]3(F)[C@@H](O)C[C@@]21C`, the Potency result was “inactive”.
In the case of `Cc1ccc2c(Cl)cc(Cl)c(O)c2n1`, the Potency entry is “inactive”.
Turning to `NS(=O)(=O)c1cc2c(cc1Cl)CN(C1CCCCC1)C2=O`, the Potency entry is “inactive”.
For `CCCCCC[C@@H](CCC)C(=O)O`, the Potency entry is “inactive”.
Turning to `N#Cc1cc(NC(=O)C(=O)O)c(Cl)c(NC(=O)C(=O)O)c1`, the Potency entry was “inactive”.
For `O=C(CCOCCOCCOCCOCCC(=O)Nc1c(I)cc(I)c(C(=O)O)c1I)Nc1c(I)cc(I)c(C(=O)O)c1I`, the Potency result was “inactive”.
On to `CC(C)(C)CC(=O)OCC(=O)[C@@]1(O)CC[C@H]2[C@@H]3CCC4=CC(=O)C=C[C@]4(C)[C@H]3[C@@H](O)C[C@@]21C`, for which the Potency entry was “inactive”.
Take `CNC(=O)c1c(I)c(NC(C)=O)c(I)c(C(=O)O)c1I`: the Potency result is “inactive”.
Regarding `COc1c(C)c2c(c(O)c1C/C=C(\C)CCC(=O)OCCN1CCOCC1)C(=O)OC2`, the Potency entry was “inactive”.
Regarding `CCCCN(CCN(CCCC)C(=O)N1CCOCC1)C(=O)N1CCOCC1`, the Potency result was “inactive”.
The same measure, in the same setting: the same measure for `CC(=O)N[C@@H](CCC(N)=O)C(=O)O`: “inactive”.
Still for that read-out and setting: in the case of `Cc1ccc(C(C)OC(=O)C2(C)CCC(C(=O)O)C2(C)C)cc1` (centres undefined) it was “inactive”; in that of `CC1(C)O[C@@H]2C[C@H]3[C@@H]4C[C@H](F)C5=CC(=O)C=C[C@]5(C)[C@@]4(F)[C@@H](O)C[C@]3(C)[C@]2(C(=O)CO)O1`, “inactive”.
For the compound `CCCCC(CC)CNC(=O)CC(C)OC(=O)CCC(=O)O` (centres undefined), the Potency result was “inactive”.
The same measure, in the same setting: in the case of `CC1CCCCN1CCCOC(=O)c1ccc(OC2CCCCC2)cc1` (centres undefined) it was “inactive”; in that of `C[C@H]1C[C@H]2[C@@H]3CCC4=CC(=O)C=C[C@]4(C)[C@H]3C(=O)C[C@]2(C)[C@@]1(O)C(=O)CO`, “inactive”.
For the compound `COC(=O)C1=C(C)NC(C)=C(C(=O)OCCc2ccc(N3CCN(C(c4ccccc4)c4ccccc4)CC3)cc2)C1c1cccc([N+](=O)[O-])c1` (centres undefined), the Potency result was “inactive”.
On to `CCOC(=O)Oc1ccc(CCNC(=O)[C@H](CCSC)NC(C)=O)cc1OC(=O)OCC`, for which the Potency result was “inactive”.
Still for that read-out and setting: in the case of `CCC[C@H](N[C@@H](C)C(=O)N1[C@H](C(=O)O)C[C@@H]2CCCC[C@@H]21)C(=O)OCC` it was “inactive”.
As for `COC(=O)CCCCC(CCSS/C(CCO)=C(\C)N(C=O)Cc1cnc(C)nc1N)SC(C)=O` (centres undefined), the Potency entry is “inactive”.
Turning to `Cc1c(F)cc2c(=O)c(C(=O)O)cn3c2c1CCC3C` (centres undefined), the Potency entry is “inactive”.
Regarding `NC(=O)NC1N=C([O][Al])NC1=O` (centres undefined), the Potency result is “inactive”.
With `CN(C)CCN(Cc1ccsc1)c1ccccn1`, the Potency result was “inactive”.
Still for that read-out and setting: the same measure for `Cc1ccc(C(=O)C(=O)O)cc1C`: “inactive”; for `CC1(C)O[C@@H]2C[C@H]3[C@@H]4CCC5=CC(=O)C=C[C@]5(C)[C@@]4(F)[C@@H](O)C[C@]3(C)[C@]2(C(=O)CO)O1`: “inactive”.
Consider `CC(C)(Oc1ccc(Cl)cc1)C(=O)OCCCOC(=O)C(C)(C)Oc1ccc(Cl)cc1`, for which the Potency entry was “inactive”.
On to `CC(=O)CC/C=C(\C)CC/C=C(\C)CC/C=C(\C)CCC=C(C)C`, for which the Potency result is “inactive”.

A further assay concerns the target Phospholipid hydroperoxide glutathione peroxidase GPX4 (Homo sapiens) (UniProt P36969). Put plainly: Primary qHTS Assay for Inhibitors of Recombinant Selenoprotein Glutathione Peroxidase 4 (GPX4) (AID 1845192). Conditions: recombinant GPX4, GR-coupled NADPH fluorescence, 15 min; series mostly up to 50 µM. In short, it runs like this: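 NADPH consumption followed by fluorescence at 340/450 nm, t=0 and after 15 min at room temperature. Reaction started with cumene hydroperoxide (0.5 mM final) after 30 min compound–GPX4 preincubation; final 200 nM GPX4, 100 nM GR, 1 mM GSH, 0.5 mM NADPH.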
As for `CC(Oc1c(Cl)cccc1Cl)C1=NCCN1` (centres undefined), the Potency entry is “inactive”.
`Cc1ccc(/C=N/n2c(-c3ccccc3)csc2=S)cc1`: the Potency result was “inactive”.
As for `CCOc1c(N2CCOCC2)cnn(C)c1=O`, the Potency entry is “inactive”.
`CCN1CCN(C(=O)N[C@@H](C(=O)N[C@@H]2C(=O)N3[C@@H]2SC(C)(C)[C@H]3C(=O)O)c2ccccc2)C(=O)C1=O`: the Potency result was “inactive”.
`O=C(O)CCC(=O)OC[C@@H](NC(=O)C(Cl)Cl)[C@H](O)c1ccc([N+](=O)[O-])cc1`: the Potency entry was “inactive”.
In the case of `CCOC(=O)NNc1ccc(N(CC)CC(C)O)nn1` (centres undefined), the Potency entry was “inactive”.
The same measure, in the same setting: the same measure for `CCN(CC)CC(=O)OCC(=O)[C@@]1(O)CC[C@H]2[C@@H]3CCC4=CC(=O)CC[C@]4(C)[C@H]3[C@@H](O)C[C@@]21C`: “inactive”; for `CCCCCCOC(=O)NC(=N)c1ccc(NCc2nc3cc(C(=O)N(CCC(=O)OCC)c4ccccn4)ccc3n2C)cc1`: “inactive”.
The same measure, in the same setting: the same measure for `CCN(CC)C(=O)C1CN2CCc3cc(OC)c(OC)cc3C2CC1OC(C)=O` (centres undefined): “inactive”; for `CCCCC(O)/C=C(C)/C=C/C=C/C(=O)N1CCCC1=O` (centres undefined): “inactive”.
Consider `CCCCC(=O)OCC(=O)[C@H]1[C@H](C)C[C@H]2[C@@H]3C[C@H](F)C4=CC(=O)C=C[C@]4(C)[C@@]3(F)[C@@H](O)C[C@@]21C`, for which the Potency result is “inactive”.
Turning to `Cc1ccc2c(Cl)cc(Cl)c(O)c2n1`, the Potency entry was “inactive”.
On the same count and under the same terms, the same measure for `NS(=O)(=O)c1cc2c(cc1Cl)CN(C1CCCCC1)C2=O`: “inactive”; for `CCCCCC[C@@H](CCC)C(=O)O`: “inactive”.
Still for that read-out and setting: the same measure for `N#Cc1cc(NC(=O)C(=O)O)c(Cl)c(NC(=O)C(=O)O)c1`: “inactive”; for `O=C(CCOCCOCCOCCOCCC(=O)Nc1c(I)cc(I)c(C(=O)O)c1I)Nc1c(I)cc(I)c(C(=O)O)c1I`: “inactive”; for `CC(C)(C)CC(=O)OCC(=O)[C@@]1(O)CC[C@H]2[C@@H]3CCC4=CC(=O)C=C[C@]4(C)[C@H]3[C@@H](O)C[C@@]21C`: “inactive”.
For `CNC(=O)c1c(I)c(NC(C)=O)c(I)c(C(=O)O)c1I`, the Potency result is “inactive”.
On to `COc1c(C)c2c(c(O)c1C/C=C(\C)CCC(=O)OCCN1CCOCC1)C(=O)OC2`, for which the Potency result is “inactive”.
With `CCCCN(CCN(CCCC)C(=O)N1CCOCC1)C(=O)N1CCOCC1`, the Potency result was “inactive”.
Regarding `CC(=O)N[C@@H](CCC(N)=O)C(=O)O`, the Potency entry is “inactive”.
The same measure, in the same setting: the same measure for `Cc1ccc(C(C)OC(=O)C2(C)CCC(C(=O)O)C2(C)C)cc1` (centres undefined): “inactive”; for `CC1(C)O[C@@H]2C[C@H]3[C@@H]4C[C@H](F)C5=CC(=O)C=C[C@]5(C)[C@@]4(F)[C@@H](O)C[C@]3(C)[C@]2(C(=O)CO)O1`: “inactive”.
In the case of `CCCCC(CC)CNC(=O)CC(C)OC(=O)CCC(=O)O` (centres undefined), the Potency result was “inactive”.
On to `CC1CCCCN1CCCOC(=O)c1ccc(OC2CCCCC2)cc1` (centres undefined), for which the Potency entry was “inactive”.
On the same count and under the same terms, in the case of `C[C@H]1C[C@H]2[C@@H]3CCC4=CC(=O)C=C[C@]4(C)[C@H]3C(=O)C[C@]2(C)[C@@]1(O)C(=O)CO` it was “inactive”; in that of `COC(=O)C1=C(C)NC(C)=C(C(=O)OCCc2ccc(N3CCN(C(c4ccccc4)c4ccccc4)CC3)cc2)C1c1cccc([N+](=O)[O-])c1` (centres undefined), “inactive”; in that of `CCOC(=O)Oc1ccc(CCNC(=O)[C@H](CCSC)NC(C)=O)cc1OC(=O)OCC`, “inactive”.
Same read-out and setting: the same measure for `CCC[C@H](N[C@@H](C)C(=O)N1[C@H](C(=O)O)C[C@@H]2CCCC[C@@H]21)C(=O)OCC`: “inactive”; for `COC(=O)CCCCC(CCSS/C(CCO)=C(\C)N(C=O)Cc1cnc(C)nc1N)SC(C)=O` (centres undefined): “inactive”.
On the same count and under the same terms, in the case of `Cc1c(F)cc2c(=O)c(C(=O)O)cn3c2c1CCC3C` (centres undefined) it was “inactive”; in that of `NC(=O)NC1N=C([O][Al])NC1=O` (centres undefined), “inactive”.
On to `CN(C)CCN(Cc1ccsc1)c1ccccn1`, for which the Potency result is “inactive”.
As for `Cc1ccc(C(=O)C(=O)O)cc1C`, the Potency entry was “inactive”.
Consider `CC1(C)O[C@@H]2C[C@H]3[C@@H]4CCC5=CC(=O)C=C[C@]5(C)[C@@]4(F)[C@@H](O)C[C@]3(C)[C@]2(C(=O)CO)O1`, for which the Potency result was “inactive”.
With `CC(C)(Oc1ccc(Cl)cc1)C(=O)OCCCOC(=O)C(C)(C)Oc1ccc(Cl)cc1`, the Potency entry was “inactive”.
As for `CC(=O)CC/C=C(\C)CC/C=C(\C)CC/C=C(\C)CCC=C(C)C`, the Potency entry is “inactive”.
